From publication PMC10163288
Not all results are given here. The hit rate among all sequences tested is not known here.

B1: il2ra_site1_3nfp_sap_13_mot_HHH_b1_04931_000000291_0001_38_56_H_._HHH_b2_07276_0001_0000200010_0000001_0_0001 (protein)
chain: SSSSSDYEELERLFREIFELAKKGDHEEARRLIEELEELAHEANNEFMEQAVKQLKKTVNSSSSS
B2: il2ra_site2_3nfp_normal_mot_HHH_b2_00232_000000252_0001_23_39_H_._HHH_b2_01857_0001_0000200024_0000001_0_1_af2pred_0001_af2pred (protein)
chain: SSSSSDEEEEKVEELLEEAEHIEDEEELEDILALAFLIAFEAEDPELLRLVREVSAELLQSSSSS
B3: il2ra_site2_2erj_sap_21_mot_39ed66e5fba071e4f274ea7f2cf018e6_0001_000000286_0001_17_31_H_._HHH_b1_00857_0001_0000200006_0000001_0_0001_af2pred_0001_af2pred (protein)
chain: SSSSEEREKAKELAARALQLRERGNPEEAEELLREAEEIAREGGDEELLQLIQAALRLIELSSSS
B4: il2ra_site1_3nfp_normal_mot_HHH_b1_02721_af2_000000134_0001_39_56_H_._HHH_b2_00677_af2_0001_0000100009_0000001_0 (protein)
chain: SSSSSDTEEAFQLDRELLEALRKGDEELIEELLRELEELAKELNDELAERLVEQFKELLKSSSSS
B5: il2ra_site2_2erj_sap_26_mot_HHH_b2_08005_af2_000000017_0001_39_52_H_._5f42aca8a0c299d7b7d7982f3e471efe_0001_0001_0000400050_0000001_0_0001 (protein)
chain: SSSSDLEEEVERIEKEAEELYKNGNPEEALRLLSELFDELYQLGDHELAARVIKLVAELARSSSS
B6: il2ra_site1_1z92_normal_mot_HHH_b1_04329_000000069_0001_1_19_H_._HHH_b2_03912_0001_0000100007_0000001_0_af2pred_0001_af2pred_1 (protein)
chain: SSSSIELIRFADEVVLRLAEEYKLSDEDAQYLAEVAIELIRRGYSEEEIEEILQEEAEKLSSSSS
B7: il2ra_site2_2erj_sap_19_mot_HHH_b2_00505_000000221_0001_1_17_H_._HHH_b1_08169_0001_0000200013_0000001_1_0001 (protein)
chain: SSSSSEWLHRSYKLANELMHLLARGDEEEFERLVEEIEKFAEERDNKVLKEIVESLHRLFNSSSS
B8: il2ra_site1_2b5i_normal_mot_HHH_b2_04910_000000118_0001_1_19_H_._HHH_b1_07294_af2_0001_0000100005_0000001_0_af2pred_dldesign_0_af2pred (protein)
chain: SSSSSSKEALELFLKANEAYQAGNYEEAKKLLEEALEKAKAAGMTALVKMIESALESLSSSSSSS
B9: il2ra_site1_3nfp_sap_20_mot_HHH_b2_00213_000000088_0001_1_18_H_._HEEHE_0331_af2_0001_0000400039_0000001_0_0001_af2pred_dldesign_0_af2pred (protein)
chain: SSSSSLRKELERLLKKAYETGKKNDKEKLKKLLEEALKLAKENKAKLSVKFLERALKQLKSSSSS
B10: il2ra_site1_1z92_normal_mot_HHH_b1_04604_af2_000000029_0001_42_56_H_._HHH_b2_07020_af2_0001_0000300012_0000001_0 (protein)
chain: SSSSSSDVIELALRLARALRRGDEEEVQELLEELKRYAEERDNRAAREIAERIEKHLGSSSSSSS
B11: il2ra_site1_1z92_sap_15_mot_e1ae4cb039f7b6770b9307eb87230ce5_0001_000000230_0001_37_51_H_._22eb9e4dad251339c268dc73c902281b_0001_0001_0000100004_0000001_0_0001_ … (protein)
chain: SSSSSSERDARIVVELAVRAAGLSEEQQEELERLAKELLEEGYSFEEIARILDKLALELGSSSSS
B12: il2ra_site2_2erj_sap_13_mot_HHH_b2_06689_af2_000000039_0001_18_34_H_._HHH_b1_05500_af2_0001_0000100002_0000001_0_0001 (protein)
chain: SSSSSEELHRLYELAVELLRAVAEGDEELVREILEEVEELAERADSENVKELIENLHRLFNSSSS
B13: il2ra_site1_2b5i_normal_mot_HHH_b1_02271_000000068_0001_1_16_H_._HHH_b2_05772_0001_0000400026_0000001_0_af2pred_dldesign_0_af2pred (protein)
chain: SSSSSPELKRLVEEALRRAEAAKAAGRVREALEILNAAHKKADEADDEELSDELEAKAKELSSSS
B14: il2ra_site1_1z92_sap_10_mot_d8cfa582855fb05d91e09f57594ab115_0001_1_000000067_0001_37_51_H_._HEEHE_2450_0001_0000100007_0000001_0_0001 (protein)
chain: SSSSSEAERAFELIREIDEVIREGDEEEAKRLLEELRRLAEERNSPTMKRLLELLEEALEGSSSS
B15: il2ra_site2_2erj_normal_mot_6bd1339e93f6fdda22195c76da45ec5d_0001_000000136_0001_37_51_H_._ems_3hC_696_0001_0000700021_0000001_0_af2pred_0001_af2pred (protein)
chain: LEEDILRAFRIAVELLEKFRDDPEIERLVLEASLELTEAIEENDEEKIERVIEKIEEIKEEADSS
B16: il2ra_site2_3nfp_sap_19_mot_HHH_b1_03376_000000004_0001_41_55_H_._88162e6262ef81793ed720f4f561f318_0001_0001_0000800035_0000001_0_0001_af2pred_0001_1_af2pred_sw … (protein)
chain: SSDEEQEESEELKELIREALEKNDDEKLRKLIKEAASFALQLNDEELLEFASEARALLAKLRLSS
B17: il2ra_site1_1z92_normal_mot_922575b2e9738a49cb663a995786872c_0001_af2_000000234_0001_18_32_H_._09c2afe89fb4cbada1505b3a46965288_0001_af2_0001_0000100006_0000001 … (protein)
chain: GPEQELEELEEELGDPREAIRLLLEELEEESGDPELARQFLKIEIKRLFNVPPEEAERLLREAEK
B18: il2ra_site1_3nfp_normal_mot_HHH_b1_04931_000000291_0001_38_56_H_._5fa2c1a30f04debedfe40931e4d0b367_0001_af2_0001_0000700055_0000001_0 (protein)
chain: DVRFLLEAARFAGDELVVEVAEKLEELREEDPDDQEVKELVQKLLQLLAKDPEEAKKLAEELKRR
B19: il2ra_site1_3nfp_normal_mot_ems_3hC_3_0002_000000237_0001_23_41_H_._971380201c9414114138cf1fdc40c0f4_0001_1_0001_0000300014_0000001_0_af2pred_0001_af2pred (protein)
chain: SLAEELVEEIEEKGLPPEEIEKLIREILKRIGDPEEAREFFEELMRLAAKNRNEELLEAIKLVLR
B20: il2ra_site1_3nfp_sap_10_mot_HHH_b2_00770_af2_000000063_0001_1_19_H_._HHH_b2_07788_0001_0000400012_0000001_0_0001 (protein)
chain: NEEARRLAEAIARGDPRVEELIEELVEELKRKGDPDLRHALKALARMARSFGNPELAEELERLLK
B21: il2ra_site1_1z92_normal_mot_HHH_b1_07828_af2_000000107_0001_18_34_H_._HHH_b1_02447_af2_0001_0000300012_0000001_0 (protein)
chain: SSSSDLEEAIEILLQAIRRAIEAGNEKAAERFIEFAKEQIEDSGDPELERILRELEELLRSSSSS
B22: il2ra_site1_2b5i_normal_mot_HHH_b1_02271_000000068_0001_1_16_H_._HHH_b1_08003_0001_0000900024_0000001_0_af2pred_dldesign_0_af2pred (protein)
chain: SSSSSDKKAEVERLIEEAERLYKAGKRREALEKLNEAKKLADAADDEELEDKIEELAKKISSSSS
B23: il2ra_site1_3nfp_sap_13_mot_0eddeacbb14b769e73e254714f31e2f9_0001_af2_000000052_0001_37_51_H_._3685a7fc0315cffcf770f862f50b42b9_0001_1_0001_0000400028_0000001_0 … (protein)
chain: SDLEEEVRELIELIKEFAEERNSPVAKLYAELLEEAARRAEERNDERSLRYVLRSARLALRSGSS
B24: il2ra_site1_1z92_sap_18_mot_HHH_b1_00368_000000203_0001_23_39_H_._d7cfadeb27be910639eb6e95e3396c32_0001_af2_0001_0000300014_0000001_0_0001 (protein)
chain: SSSSDEELEERVKQFAEELVKELGLDEHAREALEKDAEAAVRLGFSERSIKLALERAARRASSSS

The binders below were run against il2ra, P01589 (assay: yeast display titration).
Chain of il2ra, P01589 (P01589 whole entry): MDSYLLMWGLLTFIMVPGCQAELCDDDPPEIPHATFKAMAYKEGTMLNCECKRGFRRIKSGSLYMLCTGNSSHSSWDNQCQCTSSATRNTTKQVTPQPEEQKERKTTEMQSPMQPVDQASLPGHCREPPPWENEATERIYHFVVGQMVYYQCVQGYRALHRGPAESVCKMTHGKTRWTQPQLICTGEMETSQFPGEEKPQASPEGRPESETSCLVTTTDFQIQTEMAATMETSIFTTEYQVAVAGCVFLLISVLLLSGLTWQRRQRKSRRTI

Apparent Kd, inactive:
B1 no binding seen, B2 no binding seen, B3 no binding seen, B4 > 802 nM, B5 no binding seen, B6 no binding seen, B7 no binding seen, B8 no binding seen, B9 > 1470 nM, B10 no binding seen, B11 no binding seen, B12 no binding seen, B13 no binding seen, B14 no binding seen, B15 no binding seen, B16 no binding seen, B17 no binding seen, B18 no binding seen, B19 no binding seen, B20 no binding seen, B21 no binding seen, B22 no binding seen, B23 no binding seen, B24 no binding seen
